# From PubChem BioAssay (EPA / NIEHS)
# The source made the active and inactive calls. The calls were made as follows: active = hit-call score of the fitted dose curve at least 0.9, where 1 is the maximum; inactive = score below 0.9.
# Assay: ATG_RORE_CIS: Attagene CIS-FACTORIAL HepG2 Assay for human RAR-related Orphan Receptor Element (RORE) (AID 2282959)
# Settings: HepG2 Attagene cis-factorial RORE reporter, mRNA; actives raise or lower the signal
# Outline: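 Multiplexed reporter assay measuring mRNA induction from a cis promoter element in transiently transfected HepG2 cells after 24 h treatment. Detection via RT-PCR and capillary electrophoresis fluorescence; DMSO serves as baseline.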
Structure (SMILES),outcome,AC50
O=C1OC(=O)C(F)(F)C1(F)F,inactive,–
CCCCc1ccc2ccccc2c1S(=O)(=O)O,inactive,–
Oc1c(Cl)cc(Cl)cc1Sc1cc(Cl)cc(Cl)c1O,–,2.56 µM (active)
CCOC(C)=O,inactive,–
CCc1cccc(CC)c1N(COC)C(=O)CS(=O)(=O)O,inactive,–
N=C(N)c1ccc(OCCCCCOc2ccc(C(=N)N)cc2)cc1,inactive,–
CCCCCCCCCCCCCCCC(=O)OC,inactive,–
O=C(O)CN(CCCN(CC(=O)O)CC(=O)O)CC(=O)O,inactive,–
CCC1CO1 (configuration not stated),inactive,–
CC=O,inactive,–
Cc1cc(Cc2cc(C)cc(C(C)(C)C)c2O)c(O)c(C(C)(C)C)c1,inactive,–
O=C(F)C(F)(F)C(F)(F)C(F)(F)C(=O)F,inactive,–
CCOC(OCC)C(=O)c1ccccc1,inactive,–
O=C1c2ccc(O)c(O)c2C(=O)c2c(O)ccc(O)c21,inactive,–
CCc1cccc(CC)c1NC(=O)C(=O)O,inactive,–
OCC(CO)(CBr)CBr,inactive,–
CCOCCOCC,inactive,–
OCC(F)(F)C(F)(F)C(F)(F)C(F)(F)C(F)(F)C(F)(F)C(F)(F)C(F)(F)C(F)(F)C(F)(F)C(F)(F)F,inactive,–
CCOC(=O)c1nc(C(Cl)(Cl)Cl)n(-c2ccc(Cl)cc2Cl)n1,–,167 µM (active)
CC(C)c1c(C(=O)Nc2ccccc2)c(-c2ccccc2)c(-c2ccc(F)cc2)n1CC[C@@H](O)C[C@@H](O)CC(=O)O,inactive,–
C[C@]12CC[C@@H]3c4ccc(O)cc4CC[C@H]3[C@@H]1C[C@@H](O)[C@@H]2O,inactive,–
FC(OC(F)(F)C(F)(F)C(F)(F)F)C(F)(F)F (configuration not stated),inactive,–
